# Compounds without any hit were thinned out: in the full panel of roughly 83,000, 20% have a hit.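 For each line, cells grew in 96-well plates with the test compound present at a single concentration for 48 hours.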 Unmarked numbers belong to inactive results. Activity calls are given as the source filed them. Rule for the calls: active = growth percent below 10; inactive = the rest.
# Tested on: SN12C renal
# Assay: NCI-60 one-dose screen, 48 h (100 = growth as untreated, 0 = no growth, -100 = all killed)
# Conditions: 10 µM unless noted
row,SMILES,growth
1,COc1ccc(C2CC(c3ccc(Nc4ccnc5cc(Cl)ccc45)cc3)=NN2c2ccccc2)cc1 (centres undefined),91.9%
2,O=C(/C=C/c1cn(-c2ccccc2)nc1-c1cccc(Nc2ccnc3cc(Cl)ccc23)c1)c1ccc2c(c1)OCO2,117%
3,NC(=O)c1noc(C(=O)c2ccccc2)c1N,99.7%
4,Fc1ccc(-c2ccnc3nc(-c4ccncc4)nn23)cc1,110%
5,O=C1CC2(O)CSc3nc(=O)cc(n32)N1 (centres undefined),96.9%
6,Nc1ncnc2c1N=C(c1ccc(F)cc1)CC(c1sc(Cl)nc1Cl)N2 (centres undefined),81.3%
7,CCOC(CN1CCN(CC(C)C(=O)c2ccccc2)CC1)c1ccccc1 (centres undefined),98.6%
8,COc1ccc2[nH]c(C(=O)OCc3ccc4cccc(O)c4n3)cc2c1,-74.8% (active)
9,COc1ccc(-c2nc(-c3ccccc3OCc3ccccc3OC)nc(C)c2C(C)=O)cc1,85.1%
10,[Ag].[Ag].[NH-]S(=O)(=O)c1ccc(N=Nc2cc(N=Nc3ccc(S([NH-])(=O)=O)cc3)c3c(NC(=O)C(Cl)Cl)cccc3c2OC(=O)C(Cl)Cl)cc1.[c-]1nccs1.[c-]1nccs1,89.6%
11,COc1cc(C2CC(c3cccc(Nc4ccnc5cc(Cl)ccc45)c3)=NN2c2ccccc2)cc(OC)c1OC (centres undefined),68.1%
12,CCCCCCCCCCCCCCCc1cc(O)ccc1[N+](=O)[O-],75.5%
13,Cc1ccc(C2CC(c3cccs3)=NN2c2ccc(S(N)(=O)=O)cc2)s1 (centres undefined),98.3%
14,Nc1nc(N)c2c(n1)NC(c1sc(Cl)nc1Cl)CC(c1ccccc1)=N2 (centres undefined),48.7%
15,C=CCn1c(C)nc2cc(Nc3nc(N4CCCC4)nc4nc[nH]c34)ccc21,36.8%
16,Cc1cc(C)c2c(n1)sc1c(Nc3ccc(OCc4ccccc4)cc3)ncnc12,101%
17,CCN(CC)C(Cl)=Nc1ccc(Cl)cc1,99.2%
18,Cc1nc2ccc(Nc3nc(N4CCOCC4)nc(N4CCN(C)CC4)n3)cc2n1Cc1ccccc1,113%
19,CC(=O)c1c(C)nc(-c2cc(C)cc(Cl)c2)nc1-c1cccc(Oc2ccccc2)c1,80.1%
20,Cc1cc(C)c2c(NC(=O)Nc3ccc(Cl)c(Cl)c3)n[nH]c2n1,103%
21,Brc1ccccc1Cn1c(-c2cncs2)nc2ccccc21,85.1%
22,CC(C)(C)c1ccc(Cn2c(-c3nonc3N)nc3ccccc32)cc1,73.6%
23,COc1ccc(Nc2ncnc3c2sc2nc(C)cc(C)c23)cc1,99.7%
24,CCOc1cccc(/C=N/NC(=O)c2ccc(Nc3ccnc(C(F)(F)F)c3)cc2)c1O,40.7%

# Reference: PubChem BioAssay (NCI)
